Screening data (PubChem)
Many of the other results were omitted from the sample, so hits are more common in it than they were.
Luciferase inh = firefly luciferase inhibition; purified firefly luciferase, luminescence, 8 min; Potency, µM (doses to about 57.1 µM), without a hit: top-dose activity change, negative = inhibition, most hits filed as inhibitors; 2.2% of 72,000 active; AID 411; note: potency is the fitted concentration of half-maximal effect; % is set by controls: 0 for no effect and ±100 for the full control effect; nearly all actives have a fitted effect of over 40% in size
Target sequence (P08659 whole entry, looked up): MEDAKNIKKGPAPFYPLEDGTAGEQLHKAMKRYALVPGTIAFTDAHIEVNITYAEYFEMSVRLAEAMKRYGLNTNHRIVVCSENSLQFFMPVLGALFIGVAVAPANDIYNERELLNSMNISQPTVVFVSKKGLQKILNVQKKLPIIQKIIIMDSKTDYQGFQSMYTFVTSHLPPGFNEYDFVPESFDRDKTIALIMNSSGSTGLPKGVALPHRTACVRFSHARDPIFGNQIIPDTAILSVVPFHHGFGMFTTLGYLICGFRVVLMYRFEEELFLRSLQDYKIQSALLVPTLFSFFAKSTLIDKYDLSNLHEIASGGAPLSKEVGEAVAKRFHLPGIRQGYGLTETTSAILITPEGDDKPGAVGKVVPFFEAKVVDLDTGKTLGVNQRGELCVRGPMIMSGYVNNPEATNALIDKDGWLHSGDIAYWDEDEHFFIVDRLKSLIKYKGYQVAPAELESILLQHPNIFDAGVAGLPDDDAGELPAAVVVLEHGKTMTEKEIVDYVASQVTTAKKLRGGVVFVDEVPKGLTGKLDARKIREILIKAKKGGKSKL
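Firefly luciferase (PKLight detection mix) with 10 uM ATP in pH 7.2 imidazole buffer (KCl, MgCl2, Tween 20, BSA). Compounds tested across a concentration series (qHTS). Luminescence read after 8 min at ambient temperature.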
Hsp90 Hop PPI = changes Hsp90-Hop TPR2A binding signal, up or down; AID 595; Potency, µM (titrated, usually from 57 µM), for inactives: top-dose activity change, negative = inhibition; 0.44% of 71,000 active; AlphaScreen TPR2A-His6 binding biotin-Hsp90 C-terminal peptide; active = well fitted curve in either direction with a large enough effect; inconclusive = small, poorly fitted or top-dose-only effect, or another doubt; note: potency is the fitted concentration of half-maximal effect; % is set by controls: 0 for no effect and ±100 for the full control effect
p53ts 39C tox = p53ts cell cytotoxicity, nonpermissive temperature; Potency, µM (titrated, usually from 46.1 µM), inactives show at the highest dose activity change, negative = cell killing, usual class: cytotoxic; 1.5% of 130,000 active; H1299-p53A138V viability at 39C, ATP luminescence, 24 h; note: potency is the fitted concentration of half-maximal effect; % is set by controls: 0 for no effect and ±100 for the full control effect; nearly all actives have a fitted effect of over 55% in size
IkB sig inh = IkB pathway inhibition in ABC-DLBCL cells; AID 445; 0.04% of 110,000 active; Potency, µM (top dose mostly 57.1 µM), for the others: at the highest dose IkBa stabilization activation; ABC-DLBCL IkBa-CBG/CBR dual luciferase ratio, 4 h; response scale: scaled: untreated 0%, proteasome inhibitor 100%; active = well fitted curve in the direction sought with a large enough effect in the signal ratio, not every such curve was filed as active; inconclusive = small, poorly fitted or top-dose-only effect, or a change in a side signal; the % refers to the signal ratio;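 note: potency is the fitted concentration of half-maximal effect; the direction sought is a rising ratio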
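In this assay, an IκBα–CBG68 fusion accumulates when IKK-driven degradation is blocked; native CBR normalizes for cell number. OCI-Ly3 cells were treated 4 h with compound and doxycycline, then green and red light read after Chroma-Glo addition.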
p53ts 32C tox = cytotoxicity in p53ts cells at permissive temperature; H1299-p53A138V at 32C, ATP luminescence viability, 24 h; Potency, µM (top dose mostly 46.1 µM), for inactives: at the top dose activity change, negative = cytotoxicity, usual class: cytotoxic; 0.93% of 130,000 active; AID 924;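 note: potency is the fitted concentration of half-maximal effect; 0% = DMSO and -100% = full killing by reference compound; nearly all actives have a fitted effect of over 55% in size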
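Cells: H1299 p53ts (A138V), 600/well, pre-incubated 16–30 h at 37C. Cpd up to 46 uM, 24 h, 32C. Readout: ATPlite luminescence, 20 min RT. Normalization: DMSO vs tamoxifen 100 uM. AC50 by Hill equation.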
IMPase inh = IMPase inhibition in cells; CHO-M1 cells, IP1 accumulation, HTRF TR-FRET ratio; 120,000 tested, under 10 active; P97697; inhibition (IP1 accumulation), % at 46.1 µM; active = well fitted curve in the direction sought with a large enough effect in the signal ratio, not every such curve was filed as active; inconclusive = small, poorly fitted or top-dose-only effect, or a change in a side signal; inactive = no such curve, though single readings can be large or run the other way; the % refers to the signal ratio;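 note: cells stimulated with carbachol in lithium chloride buffer; plate controls were DMSO basal wells for no effect and reference inhibitor wells for full effect; higher means more IMPase inhibition seen as more IP1 and lower FRET ratio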
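Carbachol-driven Gq signalling in CHO-M1 cells (2000/well) generates IP1. Compounds that block IMPase raise IP1 and so reduce the FRET signal from Eu-anti-IP1 and d2-IP1 after a 10 min room-temperature lysis.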
An asterisk follows results filed as active; ? = inconclusive; nt = not tested or not shown; [ ] = another dose, or the depositor's remark. Unless noted, calls come from the whole dose curve; as a rule, active = well fitted curve in the direction sought with a large enough effect; inconclusive = small, poorly fitted or top-dose-only effect, or another doubt; inactive = no such curve, though single readings can be large; an effect the other way counts as inactive or inconclusive.

SMILES	Luciferase inh	Hsp90 Hop PPI	p53ts 39C tox	IkB sig inh	p53ts 32C tox	IMPase inh
Cc1ccc(NC(=O)N2CCN(C(=O)c3nsc4ccccc34)CC2)cc1C	nt	nt	0%	-2%	11%	nt
CCCCNC(=O)CCC(=O)NNc1nc2ccccc2c2nc(-c3ccccc3)nn12	nt	nt	13µM*	3%	-2%	nt
CCN(Cc1ccccc1)C(=O)Cn1c(=O)n(-c2cccc(C)c2)c(=O)c2c1c1cc(C)ccc1n2C	nt	nt	-10%	3%	16%	nt
CCOc1ccccc1NC(=O)Nc1ccccc1OCc1cc(=O)n2ccccc2n1	nt	nt	-18%	0%	-8%	nt
CC(C)CCNC(=O)c1cccc(Nc2nc3ccccc3n3nnnc23)c1	nt	nt	10µM*	?	?	-13
Cc1ccc(C(C)C)c(OCC(=O)Nc2cc(-c3nc4ccccc4[nH]3)ccc2C)c1	nt	nt	10µM*	?	?	nt
c1ccc2c(c1)CCN(c1nc3cc4c(cc3s1)OCO4)C2	4µM*	-12%	?	?	13µM*	-2
Cc1ccc2nc(SC(Cc3cc(Cl)ccc3Cl)C(=O)O)[nH]c2c1 (stereo not given)	nt	nt	-2%	1%	-2%	nt
Cc1cc(C)c(C)c(OCc2nc(-c3cccnc3)no2)c1	6%	1%	0%	-3%	3%	-14
c1ccc(-c2cn3nc(-c4ccccc4)cnc3n2)cc1	nt	nt	-2%	nt	nt	9
Cc1cccc(NC(c2cccc(Cl)c2)c2ccc3cccnc3c2O)n1 (stereo not given)	nt	nt	13µM*	?	-24%	7
COc1ccc(-c2cn3nc(SCC(=O)Nc4cccc(C)c4C)ccc3n2)cc1	nt	nt	16µM*	1%	-15%	nt
COc1cccc(NC(=O)c2sc3nc4n(c(=O)c3c2C)CCC4)c1	nt	nt	-19%	1%	?	nt
Clc1ccc2c(c1)C(N1CCNCC1)Cc1ccccc1S2 (stereo not given)	nt	nt	-20%	nt	?	21
Cc1c(N=CC=Nc2c(C)n(C)n(-c3ccccc3)c2=O)c(=O)n(-c2ccccc2)n1C	3%	-5%[11 µM]	-1%	-1%	-2%	2
Cc1ccc(-c2cc(C(=O)NCC3CCCO3)no2)cc1 (stereo not given)	13µM*	-5%	?	?	?	-15
CCOC(=O)c1ccc(N2C(=O)c3n[nH]c(-c4cccs4)c3C2c2ccc(OCC)cc2)cc1 (stereo not given)	nt	nt	?	-2%	36%	nt
COc1ccc(NC(=O)c2c(C)oc3ccc(O)c(CN4CCCC(C)C4)c23)cc1Cl (stereo not given)	nt	nt	32µM*	?	?	nt
CN1CCN([C@@H]2Cc3ccccc3Sc3ccc(Cl)cc32)CC1	0%	-9%	16µM*	-6%	20µM*	16
COc1ccc2c(c1)OC1(O)COc3cc(OC)c(OC)cc3C1=C2 (stereo not given)	nt	nt	-6%	nt	-2%	nt
COc1cccc(-c2oc3ccc(C)cc3c(=O)c2O)c1	nt	nt	10µM*	?	?	-8
CCOC(=O)c1ccc(N2C(=O)c3n[nH]c(-c4cccs4)c3C2c2ccc(CC)cc2)cc1 (stereo not given)	nt	nt	10µM*	?	?	nt
CCCCN(C)C(=O)c1ccc2c(=O)n3nc(Nc4cc(C)ccc4C)sc3nc2c1	nt	nt	-8%	2%	8%	nt
COc1ccccc1NC(=O)Cn1c(=O)c(CNc2ccccc2)cc2cc(OC)c(OC)cc21	nt	nt	14%	1%	23%	nt
Cc1ccccc1N1CC(c2nc3ccccc3n2Cc2ccc(Br)cc2)CC1=O (stereo not given)	nt	nt	17%	1%	3%	nt
CCOc1ccc(-n2c(=O)c3c(C)c(C(=O)N(C)C)sc3n(CC(=O)Nc3c(C)cc(C)cc3C)c2=O)cc1	nt	nt	-15%	-3%	-14%	nt
COc1ccc(-c2cn3cccnc3n2)cc1NC(=O)COc1ccccc1	nt	nt	-21%	-1%	4%	nt
O=[N+]([O-])c1ccc(Cl)c(CNc2ncnc3c2ncn3[C@@H]2CCCCO2)c1	2%[11.4 µM]	-4%[11 µM]	18%[9.22 µM]	1%[11.4 µM]	8%[9.22 µM]	nt
COc1ccc(Nc2cc(C(=O)NCCCN3CCN(C)CC3)c3ccccc3n2)cc1OC	25µM*	-4%	?	-3%	?	-1
c1ccc(-c2cccc(-c3ccccn3)n2)nc1	-5%	3.2µM*	0.79µM*	2%	?	6
